PubChem BioAssay (NCATS)
Records with an inconclusive call do not appear. The source made the active and inactive calls. Calls come from the whole dose curve; as a rule, active = well fitted curve in the direction sought with a large enough effect; inconclusive = small, poorly fitted or top-dose-only effect, or another doubt; inactive = no such curve, though single readings can be large; an effect the other way counts as inactive or inconclusive.

Legend:
[1] = Quantitative High-Throughput drug screen in 47 multiple myeloma cell lines against the NCATS MIPE library collection: KHM11_PLB cell viability assay (AID 1918962); note: nearly all actives have a fitted effect of over 35% in size
In short: (§1)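 Primary qHTS used for cherry-picking: cells at 500/well, library compounds for 48 h (37C, 5% CO2), luminescent ATP assay.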

[2] = Quantitative High-Throughput drug screen in 47 multiple myeloma cell lines against the NCATS MIPE library collection: JIM3_ECACC cell viability assay (AID 1918963; note: nearly all actives have a fitted effect of over 35% in size)
In short: as §1

[3] = Quantitative High-Throughput drug screen in 47 multiple myeloma cell lines against the NCATS MIPE library collection: H1112_PLB cell viability assay (AID 1918967; note: nearly all actives have a fitted effect of over 30% in size)
In short: (§2)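 Relative luminescence from CellTiter-Glo served as the viability signal, referenced to DMSO-treated (100%) and cell-free medium (0%) controls. Treatment lasted 48 hours at 37C with 500 cells per well.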

[4] = Quantitative High-Throughput drug screen in 47 multiple myeloma cell lines against the NCATS MIPE library collection: Karpas25_ECACC cell viability assay (AID 1918968; note: nearly all actives have a fitted effect of over 35% in size)
In short: as §2

[5] = Quantitative High-Throughput drug screen in 47 multiple myeloma cell lines against the NCATS MIPE library collection: KMS12PE_JCRB cell viability assay (AID 1918972); note: nearly all actives have a fitted effect of over 30% in size; for viability: series mostly up to about 46 µM
In short: (§3)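 We plated 500 myeloma cells per well, pinned in MIPE 4.0 compounds, and incubated for 48 hours at 37C. ATP was then quantified with CellTiter-Glo, with DMSO and media-only wells defining 100% and 0%.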

[6] = Quantitative High-Throughput drug screen in 47 multiple myeloma cell lines against the NCATS MIPE library collection: NCIH929_DSMZ cell viability assay (AID 1918978); note: nearly all actives have a fitted effect of over 35% in size
In short: (§4)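 Plated at 500 cells per well, myeloma lines received MIPE 4.0 compounds by pin tool. Following 48 h culture at 37 °C, CellTiter-Glo luminescence gave viability relative to DMSO and media-only controls.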

[7] = Quantitative High-Throughput drug screen in 47 multiple myeloma cell lines against the NCATS MIPE library collection: OCIMY1_PLB cell viability assay (AID 1918979); note: nearly all actives have a fitted effect of over 35% in size; for viability: series mostly up to about 46 µM
In short: as §4

[8] = Quantitative High-Throughput drug screen in 47 multiple myeloma cell lines against the NCATS MIPE library collection: MM1R_ATCC cell viability assay (AID 1918981); note: nearly all actives have a fitted effect of over 35% in size
In short: as §4

[9] = Quantitative High-Throughput drug screen in 47 multiple myeloma cell lines against the NCATS MIPE library collection: LP1_DSMZ cell viability assay (AID 1918982); note: nearly all actives have a fitted effect of over 35% in size
In short: as §4

[10] = Quantitative High-Throughput drug screen in 47 multiple myeloma cell lines against the NCATS MIPE library collection: INA6_PLB cell viability assay (AID 1918965; note: nearly all actives have a fitted effect of over 55% in size)
In short: as §3

[11] = Quantitative High-Throughput drug screen in 47 multiple myeloma cell lines against the NCATS MIPE library collection: KMS27_JCRB cell viability assay (AID 1918970); note: nearly all actives have a fitted effect of over 30% in size
In short: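 Each line is seeded at 500 cells per well and treated with library compounds for 48 hours under 37 °C, 5% CO2. CellTiter-Glo is then added for 5 min at room temperature before median relative luminescence is recorded.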

[12] = Quantitative High-Throughput drug screen in 47 multiple myeloma cell lines against the NCATS MIPE library collection: KMS12BM_JCRB cell viability assay (AID 1918971); note: nearly all actives have a fitted effect of over 35% in size
In short: (§5)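 Steps: seed 500 cells per well; pin-transfer MIPE 4.0 library; incubate 48 h at 37C, 5% CO2, humidified; add CellTiter-Glo, 5 min room temperature; read luminescence.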

[13] = Quantitative High-Throughput drug screen in 47 multiple myeloma cell lines against the NCATS MIPE library collection: KMS26_JCRB cell viability assay (AID 1918975); note: nearly all actives have a fitted effect of over 45% in size
In short: as §5

[14] = Quantitative High-Throughput drug screen in 47 multiple myeloma cell lines against the NCATS MIPE library collection: MMM1_PLB cell viability assay (AID 1918976); note: nearly all actives have a fitted effect of over 35% in size
In short: as §4

[15] = Quantitative High-Throughput drug screen in 47 multiple myeloma cell lines against the NCATS MIPE library collection: MM1S_ATCC cell viability assay (AID 1918980); note: nearly all actives have a fitted effect of over 45% in size
In short: as §4

[16] = Quantitative High-Throughput drug screen in 47 multiple myeloma cell lines against the NCATS MIPE library collection: JJN3_DSMZ cell viability assay (AID 1918966; note: nearly all actives have a fitted effect of over 50% in size)
In short: as §2

[17] = Quantitative High-Throughput drug screen in 47 multiple myeloma cell lines against the NCATS MIPE library collection: MOLP8_DSMZ cell viability assay (AID 1918977); note: nearly all actives have a fitted effect of over 45% in size
In short: as §4

[18] = Quantitative High-Throughput drug screen in 47 multiple myeloma cell lines against the NCATS MIPE library collection: JIM1_ECACC cell viability assay (AID 1918964)
In short: as §2

Measured: Potency
Potency is the fitted concentration of half-maximal effect.

COc1ccc2cccc(CCNC(C)=O)c2c1
inactive: [1] | [2] | [3] | [4] | [5] | [6] | [7] | [8] | [9]

NC(=O)[C@@H](CCC(F)(F)F)N(Cc1ccc(-c2ncon2)cc1F)S(=O)(=O)c1ccc(Cl)cc1
active: [10] 26.4 µM | [12] 18.7 µM | [14] 26.4 µM | [15] 16.6 µM
inactive: [1] | [11] | [13] | [7] | [8]

COc1cc2c(cc1OC)CN(CCc1ccc(NC(=O)c3cc(OC)c(OC)cc3NC(=O)c3cnc4ccccc4c3)cc1)CC2
inactive: [11] | [5] | [17] | [7] | [9]
active: [1] 20.9 µM | [2] 23.5 µM | [16] 0.526 µM | [4] 8.33 µM | [12] 10.5 µM | [6] 8.33 µM

CC(C)OC(=O)C(C)(C)Oc1ccc(C(=O)c2ccc(Cl)cc2)cc1
active: [1] 26.4 µM | [16] 16.6 µM | [12] 13.2 µM | [13] 11.8 µM
inactive: [2] | [7] | [15]

COc1ccc(-n2c(C)c([N+](=O)[O-])c3ccc(O)cc32)cc1
active: [4] 26.4 µM | [8] 16.6 µM
inactive: [1] | [2] | [3] | [17] | [7]

COCCOc1nc(-c2ccc(Cl)c(Cl)c2)n(-c2ccc(NC(=O)CCl)cc2)n1
active: [1] 11.8 µM | [18] 14.8 µM | [10] 11.8 µM | [16] 23.5 µM | [3] 14.8 µM | [4] 5.26 µM | [11] 16.6 µM | [12] 16.6 µM | [5] 14.8 µM | [14] 16.6 µM | [6] 13.2 µM | [8] 14.8 µM

CC#CCn1c(N2CCC[C@@H](N)C2)nc2c1c(=O)n(Cc1nc(C)c3ccccc3n1)c(=O)n2C
inactive: [1] | [11] | [5] | [13] | [17] | [7] | [8] | [9]
active: [16] 3.72 µM | [4] 14.8 µM

O=C(O)c1c(Cl)c(Cl)c(Cl)c(Cl)c1-c1c2cc(I)c(=O)c(I)c-2oc2c(I)c(O)c(I)cc12
active: [2] 7.43 µM | [18] 2.35 µM | [10] 10.5 µM | [16] 5.9 µM | [3] 3.32 µM | [4] 7.43 µM | [5] 10.5 µM | [6] 6.62 µM | [15] 6.62 µM | [8] 13.2 µM

O=C(O)C=Cc1ccc(O)c(O)c1
inactive: [1] | [2] | [3]
active: [16] 10.5 µM | [11] 16.6 µM | [12] 20.9 µM | [17] 20.9 µM | [7] 10.5 µM | [15] 9.35 µM | [8] 23.5 µM

O=c1cc(CN2CCOCC2)occ1OCCCCCSc1ccnc2cc(C(F)(F)F)ccc12
active: [2] 4.69 µM | [18] 18.7 µM | [10] 7.43 µM | [16] 7.43 µM | [3] 0.833 µM | [4] 0.743 µM | [11] 20.9 µM | [12] 5.9 µM | [5] 16.6 µM | [14] 16.6 µM | [6] 3.72 µM | [9] 18.7 µM

Nc1ncnc2ccccc12
active: [6] 26.4 µM
inactive: [2] | [18] | [10] | [16] | [11] | [17] | [7] | [8] | [9]

CCC(=O)O[C@]1(C(=O)CO)CC[C@H]2[C@@H]3CCC4=CC(=O)CC[C@]4(C)[C@@H]3CC[C@@]21C
active: [9] 5.26 µM
inactive: [1] | [2] | [16] | [11] | [5] | [6] | [7]

N[C@H](CSC(c1ccccc1)(c1ccccc1)c1ccccc1)C(=O)O
inactive: [14]
active: [2] 10.5 µM | [18] 14.8 µM | [10] 7.43 µM | [4] 11.8 µM

O=c1c(-c2ccc(O)cc2)coc2cc(OC3O[C@H](CO)[C@H](O)[C@H](O)[C@H]3O)cc(O)c12 (stereo partly specified)
inactive: [18] | [7]
active: [2] 4.69 µM | [10] 10.5 µM | [4] 3.32 µM | [14] 18.7 µM | [6] 2.09 µM | [15] 4.18 µM | [8] 16.6 µM

O=c1c(-c2ccc(O)cc2)coc2cc(O)ccc12
inactive: [2] | [18] | [10] | [3] | [4] | [11] | [5] | [6] | [9]
active: [14] 5.26 µM

COc1ccc2c(Oc3ccc(NC(=O)c4c(C)n(CC(C)(C)O)n(-c5ccccc5)c4=O)nc3)ccnc2c1
inactive: [2] | [18] | [3] | [6] | [7] | [8] | [9]
